About 83,000 compounds went through this panel and 20% of them were active in at least one assay; those are over-represented in the sample as a whole.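 Values shown are percent growth following 48 h exposure of cells in 96-well plates to a single concentration of compound; below 10 was considered active.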 Calls of active or inactive are those of the source.
Key:
Test in all cases: NCI-60 one-dose screen, 48 h (100 = growth as untreated, 0 = no growth, -100 = all killed)
Details in all cases: 10 µM
SK-MEL-2 melanoma = test system: SK-MEL-2 melanoma
SN12C renal = test system: SN12C renal
UO-31 renal = test system: UO-31 renal
TK-10 renal = test system: TK-10 renal
ACHN renal = test system: ACHN renal
CAKI-1 renal = test system: CAKI-1 renal
CCRF-CEM leukemia = test system: CCRF-CEM leukemia
MOLT-4 leukemia = test system: MOLT-4 leukemia
A498 renal = test system: A498 renal

Measured: growth

C#CCn1c(-c2cccc(OCCCCl)c2)nc2c1c(=O)n(C)c(=O)n2C
inactive: SK-MEL-2 melanoma 81% | SN12C renal 84.5% | UO-31 renal 50.5% | TK-10 renal 101% | ACHN renal 76.6% | CAKI-1 renal 69.2% | CCRF-CEM leukemia 13%
active: MOLT-4 leukemia 2.33%

COc1ccc(-c2cc(/C=C3\C(=O)Nc4cc(Cl)ccc43)[nH]n2)cc1
inactive: SN12C renal 41.7% | UO-31 renal 27.2% | TK-10 renal 58.1% | ACHN renal 44.9% | A498 renal 58.3% | CCRF-CEM leukemia 18.6% | MOLT-4 leukemia 21.7%
active: SK-MEL-2 melanoma -0.387%

CCC(O)c1ccc(Br)cc1NC(=O)c1cccc(Cl)c1 (stereo not given)
active: UO-31 renal -11.6% | CAKI-1 renal 7.99% | CCRF-CEM leukemia 6.46%
inactive: SK-MEL-2 melanoma 34% | SN12C renal 18.7% | TK-10 renal 41.9% | ACHN renal 15.6% | MOLT-4 leukemia 10.1%

COc1ccc(-c2nc(SCC(=O)c3ccc(Br)cc3)[nH]c(=O)c2C#N)cc1
inactive: SK-MEL-2 melanoma 103% | SN12C renal 112% | UO-31 renal 86.3% | TK-10 renal 99.6% | ACHN renal 122% | CAKI-1 renal 99.9% | A498 renal 78.5% | MOLT-4 leukemia 96.8%

O=C1c2cc(Cl)ccc2-c2c(O)cc(Cl)cc21
inactive: SK-MEL-2 melanoma 62.3% | SN12C renal 72.2% | UO-31 renal 49.6% | TK-10 renal 114% | ACHN renal 66% | CAKI-1 renal 90.7% | MOLT-4 leukemia 47.3%

COc1ccc(-c2ccc(-c3ccc(C(=N)N)c(F)c3)s2)cc1
active: SK-MEL-2 melanoma -75.3% | SN12C renal -79.2% | UO-31 renal -86.8% | TK-10 renal -96.4% | ACHN renal -89.7% | CAKI-1 renal -89.8% | A498 renal -97.4% | CCRF-CEM leukemia -68.3% | MOLT-4 leukemia -80.1%

Cc1cc(Nc2cccc(F)c2)nc(NCc2ccccc2)n1
inactive: SK-MEL-2 melanoma 19.8% | SN12C renal 16.7% | UO-31 renal 20.7% | TK-10 renal 35.7% | ACHN renal 17.1% | CAKI-1 renal 24.1% | A498 renal 24.4% | CCRF-CEM leukemia 12.8% | MOLT-4 leukemia 22.5%

COc1ccc(-c2nnc(COc3ccc(NC(=O)Nc4cccc(C(F)(F)F)c4)cc3F)o2)cc1
inactive: SK-MEL-2 melanoma 36.8% | SN12C renal 48.7% | UO-31 renal 57.2% | TK-10 renal 75.3% | ACHN renal 27.3% | CAKI-1 renal 50.6% | CCRF-CEM leukemia 47.7% | MOLT-4 leukemia 33.8%

O=C(Nc1cccc(Cl)c1)Nc1cc2ncncc2cc1OCc1cccc(F)c1
inactive: SN12C renal 21.7%
active: SK-MEL-2 melanoma -24.3% | UO-31 renal 9.37% | TK-10 renal -3.16% | ACHN renal 3.47% | A498 renal -9.36% | CCRF-CEM leukemia 2.81% | MOLT-4 leukemia 4.84%

NS(=O)(=O)c1ccc(N2N=C(c3ccc(-c4ccccc4)cc3)CC2c2ccc(Cl)cc2)cc1 (stereo not given)
inactive: SK-MEL-2 melanoma 95.5% | SN12C renal 67.4% | UO-31 renal 72.1% | TK-10 renal 112% | ACHN renal 80.4% | A498 renal 87.4% | CCRF-CEM leukemia 74.4% | MOLT-4 leukemia 70.6%

COc1ccc(NC(=O)c2sc3nc4c(cc3c2N)C(O)CCC4)cc1 (stereo not given)
inactive: SK-MEL-2 melanoma 96% | SN12C renal 99.8% | UO-31 renal 86.4% | TK-10 renal 122% | ACHN renal 113% | CAKI-1 renal 92.7% | CCRF-CEM leukemia 101% | MOLT-4 leukemia 92.8%

COc1cc(C2=Nc3c/c(=C\c4c(O)[nH]c5ccc(Cl)cc45)ccc3=N2)cc(OC)c1OC
inactive: SK-MEL-2 melanoma 31.1% | UO-31 renal 35.5% | TK-10 renal 35% | ACHN renal 73.2% | CAKI-1 renal 50.4% | A498 renal 93.4% | MOLT-4 leukemia 10.3%
active: CCRF-CEM leukemia 8.61%

COc1ccc(C2=NNC(c3sc(Cl)nc3Cl)C2)cc1 (stereo not given)
active: MOLT-4 leukemia 7.63%
inactive: SK-MEL-2 melanoma 62.8% | SN12C renal 22.4% | UO-31 renal 85.3% | TK-10 renal 116% | ACHN renal 105% | A498 renal 102% | CCRF-CEM leukemia 17.7%

NC1CCC(Nc2nc(NCc3ccc(-c4ccco4)nc3)c3ncn(C4CCCC4)c3n2)CC1 (stereo not given)
inactive: UO-31 renal 10.8% | CAKI-1 renal 17.3%
active: SK-MEL-2 melanoma -73.6% | TK-10 renal 3.91% | ACHN renal 2.36% | A498 renal -70.8% | CCRF-CEM leukemia -0.411% | MOLT-4 leukemia -12.3%

COc1cc(OC)cc(-c2ccc(-c3ccc(C(=N)N)cn3)o2)c1
inactive: A498 renal 44.1%
active: SK-MEL-2 melanoma -76.8% | SN12C renal -50.5% | UO-31 renal -33.9% | TK-10 renal 0.358% | ACHN renal 1.34% | CCRF-CEM leukemia -25.6% | MOLT-4 leukemia -41.9%

COc1ccc(Nc2ccnc(N3CCN(c4ccnc5cc(Cl)ccc45)CC3)n2)cc1
active: SK-MEL-2 melanoma -19.3% | UO-31 renal -1.7% | TK-10 renal 4.85% | A498 renal -6.15% | CCRF-CEM leukemia 2.09% | MOLT-4 leukemia -48.9%
inactive: SN12C renal 14.1% | ACHN renal 11.2%

N#Cc1ccc(-n2cnc(NC(=O)[C@H]3CCN(C#N)C3)c2)cc1
active: SK-MEL-2 melanoma -31.7% | A498 renal -18.4% | MOLT-4 leukemia 9.28%
inactive: UO-31 renal 18.6% | TK-10 renal 21.1% | ACHN renal 11.8% | CAKI-1 renal 34.9% | CCRF-CEM leukemia 12.3%

CCCc1ccnc(NS(=O)(=O)c2ccc(N)cc2)n1
inactive: SK-MEL-2 melanoma 97.7% | UO-31 renal 86.5% | TK-10 renal 93.4% | ACHN renal 112% | CAKI-1 renal 103% | A498 renal 79.2% | CCRF-CEM leukemia 46.4% | MOLT-4 leukemia 81.9%

CC(C)(C)CC(C)(C)c1ccc(O)c(Cc2ccc(Cl)cc2Cl)c1
active: SK-MEL-2 melanoma -76.9% | UO-31 renal -98.7% | TK-10 renal -92.7% | A498 renal -94% | CCRF-CEM leukemia -37.4% | MOLT-4 leukemia -62.7%

O=S(=O)(NC1c2ccccc2Oc2ccccc21)c1ccccc1
inactive: SK-MEL-2 melanoma 94% | UO-31 renal 81.9% | TK-10 renal 86.4% | ACHN renal 84.5% | CAKI-1 renal 90.1% | CCRF-CEM leukemia 61.8% | MOLT-4 leukemia 88.1%

CS(=O)(=O)Nc1ccc(Nc2c3ccccc3nc3cc(Cl)ccc23)cc1
active: UO-31 renal 0.84% | ACHN renal 9.36% | CCRF-CEM leukemia 7.94% | MOLT-4 leukemia -5.91%
inactive: SK-MEL-2 melanoma 74.1% | SN12C renal 13.9% | TK-10 renal 55% | A498 renal 48.5%

COCc1cc2c(cc1Br)OCO2
inactive: SK-MEL-2 melanoma 96.7% | UO-31 renal 84.6% | TK-10 renal 95.7% | ACHN renal 101% | CAKI-1 renal 95% | A498 renal 91.2% | CCRF-CEM leukemia 71.9% | MOLT-4 leukemia 107%

O=C(Nc1cccc(F)c1)Nc1cccc(Cl)c1
inactive: SK-MEL-2 melanoma 101% | SN12C renal 87.4% | UO-31 renal 87.1% | TK-10 renal 116% | ACHN renal 88.1% | A498 renal 36.7% | CCRF-CEM leukemia 84.4%
active: MOLT-4 leukemia 4.94%

O=[N+]([O-])c1ccc(-c2nc(Cl)c3c(n2)CCCC3)o1
inactive: SK-MEL-2 melanoma 102% | SN12C renal 42.5% | UO-31 renal 97.8% | TK-10 renal 118% | ACHN renal 97.4% | A498 renal 84.3% | CCRF-CEM leukemia 86.8% | MOLT-4 leukemia 92.8%

Reference: PubChem BioAssay (NCI)
